Like-named read-outs stand apart in the source and are kept apart here. The campaign covered roughly 13,000 compounds. About 3,200 (25%) showed an effect of 50% or more. The list shows a part of the results.
Test system: P. falciparum stage V gametocytes
Set-up: BacTiter-Glo ATP luminescence viability of purified stage V gametocytes in 384-well plates, per cent inhibition versus DMSO
Settings: 48 h, 5 µM, inhibitor

| SMILES | % Inhibition | % Inhibition (% Inhibition) |
| --- | --- | --- |
| Fc1cccc(COc2ccc(Nc3ncnc4sc(C#C[C@H]5CC[C@H](CN6CCOCC6)N5)cc34)cc2Cl)c1 [TCMDC-135417] | -15.95% | – |
| COc1ccc2nccc(N3CCC(CCNCc4ccc5c(n4)NC(=O)CS5)CC3)c2n1 [TCMDC-141944] | 32.25% | – |
| COc1ccc2oc(=O)c(C#N)c(O)c2c1 [TCMDC-131398] | -8.165% | – |
| c1cc(Nc2nc(-c3ccc(-c4csc(Nc5ccncc5)n4)cc3)cs2)ccn1 [TCMDC-139725] | 127.3% | – |
| COc1ccc(N2CCN(CCCCNC(=O)c3ccc(NC(=O)c4ccc(Cl)cc4)cc3)CC2)c(C)c1 [TCMDC-138431] | -16.53% | – |
| O=C(Nc1cccc(-c2nn3ncccc3c2-c2ccnc(Nc3cccc(C(F)(F)F)c3)n2)c1)c1c(F)cccc1F [TCMDC-135549] | -33.07% | – |
| COc1ccc(Cl)cc1-c1nc(C(=O)NCCN2CCCCC2)c(C(C)C)s1 [TCMDC-133715] | 16.92% | – |
| CC(C)(Oc1c(C2CCN(CCCCNC(=O)c3ccc(-c4ccc(Cl)cc4)cc3)CC2)ccc2c1CCCC2)C(N)=O [TCMDC-134939] | -3.044% | – |
| CCNc1cc(C(=O)N[C@@H](Cc2ccccc2)[C@H](O)CNCc2cccc(OC)c2)c(OC)c(N2CCCCS2(=O)=O)c1 [TCMDC-134673] | -8.62% | – |
| Cc1ccc(F)c(CN2CCC(N3CC(c4ccccc4)(c4ccccc4)OC3=O)CC2)c1Cl [TCMDC-136067] | -42.69% | – |
| O=C(Nc1ccccc1Oc1ccccc1)NC1CCN(c2ccnc3cc(Cl)ccc23)C1 (centres unmarked) [TCMDC-133401] | -4.379% | – |
| CCN(CC)CCCN(CCCN(CC)CC)c1cc(C)nc(Nc2ccc(Cl)cc2)n1 [TCMDC-137489] | 39.75% | – |
| CCOc1ccc(N2C(N)=NC(N)=NC2(C)C)cc1 [TCMDC-124280] | 3.734% | – |
| COc1ccc(CCNCCCCCNCCc2ccc(Cl)cc2)cc1OC [TCMDC-131269] | 103.7% | – |
| COc1ccc2c(NN=Cc3ccncc3)ccnc2c1 [TCMDC-142030] | -7.897% | – |
| c1ccc(CCNCc2cccc(-c3ccc(CNc4ccc5ncccc5c4)cc3)c2)cc1 [TCMDC-140724] | 87.5% | – |
| CCOc1ccc(CN(CCc2ccc3c(c2)OCO3)Cc2cc(OC)ccc2O)cc1 [TCMDC-125607] | 58.7% | – |
| Cc1cc(Cl)c(S(=O)(=O)N(C)c2ccccc2)cc1OCC(=O)NC1CCCCC1 [TCMDC-124368] | -27.39% | – |
| O=C(Nc1ccccc1)Nc1ccc(-n2ccc(C(F)(F)F)n2)cc1 [TCMDC-123480] | -19.16% | – |
| Fc1ccc2nc(-c3ccc(-c4ccc(CN5CCN(CCN6CCOCC6)CC5)cc4)cc3)[nH]c2c1 [TCMDC-133926] | -0.4105% | – |
| COc1cc2nc(C)nc(Nc3cccc(Br)c3)c2cc1OC [TCMDC-131939] | -0.682% | – |
| NC(=O)c1ccccc1OCC(=O)Nc1cccc(-c2cccc(-c3nc4ccccc4[nH]3)c2)c1 [TCMDC-132127] | 20.22% | – |
| O=C(c1cccc(-c2noc(C(F)(F)F)n2)c1)N1CCN(c2ccncc2)CC1 [TCMDC-132423] | 9.188% | – |

| SMILES | % Inhibition | % Inhibition (% Inhibition) |
| --- | --- | --- |
| CCCCCC(C)C(C)c1cc(O)c2c(c1)OC(C)(C)C=C2c1cc[n+]([O-])cc1 (centres unmarked) [TCMDC-131349] | -5.463% | – |
| COc1ccc(-c2cn3c(C(=O)Nc4ccccc4Cl)c(-c4ccccc4)c4c3n2CCCC4)cc1 [TCMDC-125125] | -39.86% | – |
| CC(C)(C)c1nn(-c2ccccc2)c2[nH]c(=O)c(CNC3CCCCC3)cc12 [TCMDC-123551] | 7.742% | – |
| CN(C)CCOc1cc(NC(=O)c2ccc(-c3ccc(Cl)cc3Cl)cc2)ccc1-c1ccccc1 [TCMDC-138835] | -44.47% | – |
| CCc1cc(NC2CCN(C)CC2)nc(Nc2ccc(C)cc2)n1 [TCMDC-133996] | 57.8% | – |
| CN(C)CCCN1CCN(Cc2ccc(-c3ccc(-c4nc5ccccc5[nH]4)s3)cc2)CC1 [TCMDC-136769] | 73.2% | – |
| CCOc1cc(C)ccc1N1CCN(CCCCNC(=O)c2ccc(NC(=O)c3ccc(Cl)cc3)cc2)CC1 [TCMDC-138523] | 2.314% | – |
| NC(=O)c1cnc2cc(-c3ccncc3)cc(Nc3ccc(NC(=O)C4CCCCC4)cc3)c2c1 [TCMDC-135182] | -67.69% | – |
| O=C(CSc1nc(-c2ccccc2Cl)ns1)Nc1cccc(Cl)c1 [TCMDC-124548] | 67.64% | – |
| CCC(C)c1ccc(NC(=O)Nc2ccnc3ccccc23)cc1 (centres unmarked) [TCMDC-139723] | 3.75% | – |
| O=C(Nc1cccc(-c2cccc(-c3nc4ccccc4[nH]3)c2)c1)NC1CC1c1ccccc1 (centres unmarked) [TCMDC-133253] | – | -2.475% |
| CNCCNCc1cccc(-c2cccc(-c3nc4ccc(C(F)(F)F)cc4[nH]3)c2)c1 [TCMDC-132827] | 52.85% | – |
| CC(C)CNCc1ccc(-c2cccc(-c3nc4ccccc4[nH]3)c2)cc1 [TCMDC-132547] | 59.79% | – |
| O=C(Nc1cccc(-c2nn3ncccc3c2-c2ccnc(Nc3cccnc3)n2)c1)c1c(F)cccc1F [TCMDC-135635] | 0.1379% | – |
| O=C(NCc1cccc(C(F)(F)F)c1)c1ccc(CNC(=O)c2ccc(O)c(-c3ccc(Cl)c(Cl)c3)c2)cc1 [TCMDC-140834] | 9.818% | – |
| CCN(CC)CCNC(=O)c1ccc(NC(=O)c2ccc(-c3cc(NC(=O)CC4CCCC4)ccc3C)cc2)cc1 [TCMDC-133707] | 110.3% | – |
| CC(=O)Nc1cccc(C(=O)Nc2cccc(-c3ccc(-c4nc5cc(C(F)(F)F)ccc5[nH]4)s3)c2)c1 [TCMDC-132138] | 13.04% | – |
| COc1ccc(C2=CCN(c3ccc(Cl)c(Cl)c3)C2=O)cc1OCCN1CCCCC1 [TCMDC-138795] | 24.05% | – |
| CC(=O)Nc1cccc(C(=O)Nc2cccc(-c3ccc(-c4nc5ccc(F)cc5[nH]4)cc3)c2)c1 [TCMDC-132139] | -25.67% | – |
| CCN(CC)CCN(Cc1ccc(-c2ccc(C(F)(F)F)cc2)cc1)C(=O)Cn1c(CCc2cccc(F)c2F)nc(=O)c2ccccc21 [TCMDC-140922] | 60.98% | – |
| COc1ccc(Cl)c(CC2c3cc(O)c(Cl)cc3CCN2C)c1 (centres unmarked) [TCMDC-137168] | -67.78% | – |
| CC(=O)Nc1nc(C(=O)Nc2ccc(-c3ccc(-c4nc5c(C)cccc5[nH]4)cc3)cc2)cs1 [TCMDC-137125] | -51.44% | – |
| Clc1ccc2nc(-c3cccnc3)[nH]c2c1 [TCMDC-142012] | 6.492% | – |

| SMILES | % Inhibition | % Inhibition (% Inhibition) |
| --- | --- | --- |
| CCOc1cc(C(=O)N[C@@H](Cc2ccccc2)[C@H](O)CNCc2cc(OC)cc(OC)c2)cc(N2CCCCS2(=O)=O)c1 [TCMDC-134524] | 22.64% | – |
| COCCNCc1ccc(-c2cccc(CNC3CCN(Cc4ccccc4)CC3)c2)cc1 [TCMDC-140482] | 107.8% | – |
| CC(=O)Nc1ncc(C(=O)Nc2cccc(-c3ccc(-c4nc5cc(C(F)(F)F)ccc5[nH]4)s3)c2)s1 [TCMDC-136915] | 15.71% | – |
| N=c1n(CCN2CCCC2)c2ccccc2n1CC(O)c1ccc(Cl)c(Cl)c1 (stereo not drawn) [TCMDC-124063] | 70.46% | – |
| CCCc1nc2c(N3CC(NC(=O)/C=C/c4ccccc4)C3)cccc2n1C1CC1 [TCMDC-134613] | 8.32% | – |
| COc1cccc(Nc2c(C(N)=O)cnc3ccc(-c4ccccc4)cc23)c1 [TCMDC-135227] | 39.19% | – |
| CN1CCN(Cc2cc(NC(=O)c3ccc(-c4ccc(Cl)cc4Cl)cc3)ccc2-c2ccccc2)CC1 [TCMDC-138839] | 21.61% | – |
| Cc1ccc2nc(C)cc(NN=Cc3ccc(Cl)cc3)c2c1 [TCMDC-123976] | -8.095% | – |
| NC1CCN(Cc2cccc(-c3csc(-c4nc5ccccc5[nH]4)c3)c2)C1 (stereo not drawn) [TCMDC-133876] | 10.66% | – |
| CC(NC(=O)c1ccc(O)c(-c2ccc(Cl)c(Cl)c2)c1)C(=O)NC1CCCCC1 (stereo not drawn) [TCMDC-140823] | 42.42% | – |
| COc1ccccc1NC(=O)c1cc(C(=O)c2cc(Cl)ccc2O)cn(-c2ccccc2OC)c1=O [TCMDC-124338] | 29.65% | – |
| Cc1cccc2nc(-c3cccc(-c4ccc(CNCCc5ccncc5)cc4)c3)[nH]c12.O=C(O)C(F)(F)F [TCMDC-132846] | -3.628% | – |
| Clc1ncnc2ncn(Cc3cccc(Br)c3)c12 [TCMDC-137635] | 63.17% | – |
| CC(C)n1c(C(C)(C)C)cc2c3c(N)nc(N)nc3ccc21 [TCMDC-137311] | 32.82% | – |
| COc1ccc(NC(=O)/C=C/c2ccccc2Cl)cc1OCCN1CCC(Cc2cc3ccccc3[nH]2)CC1 [TCMDC-140920] | -36.18% | – |
| CN1CCN(CCCN(Cc2cccc(-c3ccc(CNCCc4ccccc4)cc3)c2)C(=O)Nc2ccccc2)CC1 [TCMDC-140595] | 97.36% | – |
| COc1ccc(-c2cc(-c3ccc(S(C)(=O)=O)cc3)cnc2N)cn1 [TCMDC-133351] | 104.2% | – |
| CCCNCc1ccc(-c2ccc(CN(Cc3cnc(C)cn3)C(=O)c3nn(-c4ccccc4)nc3C)cc2)nc1 [TCMDC-141548] | 27.98% | – |
| CC(C)N1CCC(NCc2ccc(-c3ccc(Cl)cc3)cc2)CC1 [TCMDC-141359] | 35.52% | – |
| c1ccc(CNc2nc(NCCc3cnc[nH]3)nc(NCc3cccc4ccccc34)n2)cc1 [TCMDC-139737] | 1.176% | – |
| O=C(Nc1ccc(F)cc1)NC1CCN(CCCCCNC(=O)C2CC2c2ccc(Cl)c(Cl)c2)CC1 (stereo not drawn) [TCMDC-136249] | 82.82% | – |
| Cc1cc(O)c(CN2CCN(Cc3cccs3)CC2)cc1C(C)C [TCMDC-124883] | -57.78% | – |

Source: paper PMC4552634, “A New Set of Chemical Starting Points with Plasmodium falciparum Transmission-Blocking Potential for Antimalarial Drug Discovery” (PLoS ONE, 2015)
